Results filed as inconclusive are left out. A call without a number means that no potency is given here. Activity calls are given as the source filed them. Calls follow the shape of the dose curve; as a rule, active = well fitted inhibition curve with a large enough effect; inconclusive = small, poorly fitted or top-dose-only effect; inactive = no such curve, though single readings can be large or run the other way.
Target: Cytochrome P450 2C9 (Homo sapiens) (UniProt P11712)
Test: qHTS Assay for Inhibitors and Substrates of Cytochrome P450 2C9 (AID 883)
Conditions: recombinant CYP2C9, luciferin-H luminescence, 60 min; series mostly up to 57.1 µM
Summary of the method: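 Human CYP2C9 (10nM) with Luciferin-H at 100uM (its KM) in 25mM KPO4; compound preincubated 10 min at 37C, then NADPH regeneration for 60 min at 37C. Luciferin read by luminescence after detection reagent; normalized to 57uM sulphaphenazole as full inhibition.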
Also: nearly all actives have a fitted effect of over 60% in size.

Chain of Cytochrome P450 2C9 (Homo sapiens) (P11712 whole entry, looked up): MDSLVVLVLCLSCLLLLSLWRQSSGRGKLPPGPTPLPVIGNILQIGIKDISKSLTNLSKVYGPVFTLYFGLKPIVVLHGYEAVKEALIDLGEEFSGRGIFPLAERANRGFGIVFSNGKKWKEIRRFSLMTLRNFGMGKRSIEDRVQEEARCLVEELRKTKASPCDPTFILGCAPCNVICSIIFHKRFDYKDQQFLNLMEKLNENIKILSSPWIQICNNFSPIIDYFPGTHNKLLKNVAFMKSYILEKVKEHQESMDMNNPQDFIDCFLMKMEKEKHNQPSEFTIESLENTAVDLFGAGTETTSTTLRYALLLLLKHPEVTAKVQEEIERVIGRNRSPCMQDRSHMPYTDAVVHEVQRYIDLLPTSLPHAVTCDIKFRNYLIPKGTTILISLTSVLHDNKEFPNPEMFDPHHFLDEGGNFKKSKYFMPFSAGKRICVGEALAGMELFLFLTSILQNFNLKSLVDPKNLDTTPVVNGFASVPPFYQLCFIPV

Structure (SMILES) | Potency
CC(C)[C@@H](CC(=O)N[C@@H]1CCCC[C@H]1C(=O)N[C@H](CC(=O)N[C@@H](CCC(=O)O)CC(=O)O)Cc1ccccc1)NC(=O)C[C@H](Cc1ccccc1)NC(=O)[C@@H]1CCCC[C@H]1N | inactive
CC(C)C[C@@H](CC(=O)N[C@@H](CCCN)CC(=O)N[C@@H]1CCNC[C@H]1C(=O)N[C@H](CC(=O)N[C@@H](CCC(=O)O)CC(=O)O)Cc1ccccc1)NC(=O)[C@@H]1CNCC[C@H]1N | inactive
CC(C)[C@@H](CC(=O)N[C@@H]1CCCC[C@H]1C(=O)N[C@H](CC(=O)N[C@@H](CCC(=O)O)CC(=O)O)Cc1ccccc1)NC(=O)C[C@H](Cc1c[nH]c2ccccc12)NC(=O)[C@@H]1CNCC[C@H]1N | inactive
NCCC[C@@H](CC(=O)N[C@@H]1CCNC[C@H]1C(=O)N[C@H](CC(=O)N[C@@H](CCC(=O)O)CC(=O)O)Cc1c[nH]c2ccccc12)NC(=O)C[C@H](Cc1ccccc1)NC(=O)[C@@H]1CCCC[C@H]1N | inactive
NCCC[C@@H](CC(=O)N[C@@H]1CCCC[C@H]1C(=O)N[C@H](CC(=O)N[C@@H](CCC(=O)O)CC(=O)O)Cc1ccccc1)NC(=O)C[C@H](Cc1c[nH]c2ccccc12)NC(=O)[C@@H]1CNCC[C@H]1N | inactive
NCCC[C@@H](CC(=O)N[C@@H]1CCNC[C@H]1C(=O)N[C@H](CC(=O)N[C@@H](CCC(=O)O)CC(=O)O)Cc1ccccc1)NC(=O)C[C@H](Cc1ccccc1)NC(=O)[C@@H]1CCCC[C@H]1N | inactive
CC(C)C[C@@H](CC(=O)N[C@@H](CCCN)CC(=O)N[C@@H]1CCNC[C@H]1C(=O)N[C@H](CC(=O)N[C@@H](CCC(=O)O)CC(=O)O)Cc1ccccc1)NC(=O)[C@@H]1CCCC[C@H]1N | inactive

Target: Cytochrome P450 2D6 (Homo sapiens) (UniProt P10635)
Sequence (P10635 whole entry, looked up): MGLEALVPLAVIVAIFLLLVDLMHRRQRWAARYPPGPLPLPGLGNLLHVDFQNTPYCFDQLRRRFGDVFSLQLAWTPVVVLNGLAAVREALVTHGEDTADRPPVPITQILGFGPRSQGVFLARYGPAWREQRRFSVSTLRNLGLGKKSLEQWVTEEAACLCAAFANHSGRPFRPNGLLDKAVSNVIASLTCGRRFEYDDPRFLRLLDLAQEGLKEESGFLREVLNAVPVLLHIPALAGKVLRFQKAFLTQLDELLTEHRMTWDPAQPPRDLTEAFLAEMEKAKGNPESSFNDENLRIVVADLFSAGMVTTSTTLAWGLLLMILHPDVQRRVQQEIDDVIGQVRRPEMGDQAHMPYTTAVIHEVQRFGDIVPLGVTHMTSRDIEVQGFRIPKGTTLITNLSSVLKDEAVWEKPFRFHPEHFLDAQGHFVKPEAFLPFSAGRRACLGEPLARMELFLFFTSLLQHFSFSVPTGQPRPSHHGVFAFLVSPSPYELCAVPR
Test: qHTS Assay for Inhibitors and Substrates of Cytochrome P450 2D6 (AID 891);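 also: luciferin methyl ether substrate demethylated by CYP2D6 with NADPH regeneration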
Conditions: recombinant CYP2D6, luciferin-ME EGE luminescence; series mostly up to 57.1 µM
Summary of the method: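 Luminescent read-out of luciferin formed by 5 nM human CYP2D6 demethylating 30 uM Luciferin-ME EGE (Km level) over 60 min at room temperature after NADPH regeneration addition. Data normalized to full inhibition by 1.43 uM quinidine.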

Structure (SMILES) | Potency
CC(C)[C@@H](CC(=O)N[C@@H]1CCCC[C@H]1C(=O)N[C@H](CC(=O)N[C@@H](CCC(=O)O)CC(=O)O)Cc1ccccc1)NC(=O)C[C@H](Cc1ccccc1)NC(=O)[C@@H]1CNCC[C@H]1N | inactive
CC(C)C[C@@H](CC(=O)N[C@@H](CCCN)CC(=O)N[C@@H]1CCNC[C@H]1C(=O)N[C@H](CC(=O)N[C@@H](CCC(=O)O)CC(=O)O)CC(C)C)NC(=O)[C@@H]1CNCC[C@H]1N | inactive
CC(C)[C@@H](CC(=O)N[C@@H]1CCCC[C@H]1C(=O)N[C@H](CC(=O)N[C@@H](CCC(=O)O)CC(=O)O)Cc1ccccc1)NC(=O)C[C@H](Cc1c[nH]c2ccccc12)NC(=O)[C@@H]1CNCC[C@H]1N | inactive
NCCC[C@@H](CC(=O)N[C@@H]1CCCC[C@H]1C(=O)N[C@H](CC(=O)N[C@@H](CCC(=O)O)CC(=O)O)Cc1ccccc1)NC(=O)C[C@H](Cc1c[nH]c2ccccc12)NC(=O)[C@@H]1CNCC[C@H]1N | inactive
NCCC[C@@H](CC(=O)N[C@@H]1CCNC[C@H]1C(=O)N[C@H](CC(=O)N[C@@H](CCC(=O)O)CC(=O)O)Cc1ccccc1)NC(=O)C[C@H](Cc1ccccc1)NC(=O)[C@@H]1CCCC[C@H]1N | inactive
CC(C)C[C@@H](CC(=O)N[C@@H](CCCN)CC(=O)N[C@@H]1CCCC[C@H]1C(=O)N[C@H](CC(=O)N[C@@H](CCC(=O)O)CC(=O)O)CC(C)C)NC(=O)[C@@H]1CNCC[C@H]1N | inactive
CC(C)C[C@@H](CC(=O)N[C@H](CC(=O)N[C@@H]1CCNC[C@H]1C(=O)N[C@H](CC(=O)N[C@@H](CCC(=O)O)CC(=O)O)Cc1c[nH]c2ccccc12)C(C)C)NC(=O)[C@@H]1CCCC[C@H]1N | inactive

From PubChem BioAssay (NCATS)
